Source: PubChem BioAssay (National Center for Advancing Translational Sciences (NCATS))
An excerpt weighted towards active compounds, which were near 8.1% of everything screened.
ELG1 repair inh – inhibitors of ELG1-dependent DNA repair in HEK293T cells; HEK293T ELG1-luciferase reporter, luminescence, 16 h; DNA damage induced by 5-fluorouridine; Potency, µM (top dose mostly 46.1 µM), most hits filed as inhibitors; hit rate 2.3% among 330,000; note: nearly all actives have a fitted effect of over 55% in size
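In this reporter screen, reduction of luminescence relative to DMSO vehicle indicated activity. Compounds and 5-fluorouridine were added together to 2,000 cells per well, incubated for 16 hr at 37 °C, then developed with ONE-Glo.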
KB-V1 MDR tox – KB-V1 MDR subline cytotoxicity. Potency, µM (highest dose often 46.1 µM), most hits filed as cytotoxic. hit rate 3.4% among 400,000. KB-V1 MDR cells viability, CellTiter-Glo, 72 h; note: nearly all actives have a fitted effect of over 60% in size
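Readout: CellTiter-Glo luminescence, 10 min after addition. Cells: KB-V1 MDR subline, 72 h at 37 degrees C with compound. Analysis: corrected, normalized data fitted to concentration-effect curves.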
MCF10A rereplic – DNA re-replication induction in MCF 10a cells; AID 624296; MCF 10A DNA re-replication, Hoechst nuclear intensity, 48 h; Potency, µM (doses to about 46.1 µM), usual class: activators; hit rate 2.9% among 350,000; note: nearly all actives have a fitted effect of over 50% in size
KB-3-1 cytotox – KB-3-1 parental cell cytotoxicity | KB-3-1 viability, CellTiter-Glo ATP luminescence, 72 h | Potency, µM (titrated, usually from 46.1 µM), usual class: cytotoxic | hit rate 1.4% among 400,000; note: nearly all actives have a fitted effect of over 60% in size
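Parental KB-3-1 adenocarcinoma cells in phenol-red-free DMEM with 10% FBS were pin-treated with compounds at several concentrations, incubated 72 h at 37 °C, and viability read by CellTiter-Glo luminescence; concentration-effect curves were fitted after normalization.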
SW480 rereplic – induces DNA re-replication in SW480 colon adenocarcinoma cells. Potency, µM (doses to about 46.1 µM), hits mostly activators. hit rate 1.8% among 340,000. SW480 DNA re-replication, Hoechst DNA content imaging, 48 h. AID 624297; note: nearly all actives have a fitted effect of over 55% in size
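Compounds, transferred as 23 nL by pin tool, were incubated with cells for 48 hr; DNA content per nucleus was then quantified by Hoechst staining and fluorescence plate imaging.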
Numbers stand for hits; . = inactive; ? = inconclusive; / = no result shown; ! = a repeat was not active; [ ] = remark or other dose. Calls come from the whole dose curve; as a rule, active = well fitted curve in the direction sought with a large enough effect; inconclusive = small, poorly fitted or top-dose-only effect, or another doubt; inactive = no such curve, though single readings can be large; an effect the other way counts as inactive or inconclusive.

SMILES | ELG1 repair inh | KB-V1 MDR tox | MCF10A rereplic | KB-3-1 cytotox | SW480 rereplic
Cc1cc(C(=O)OCC(=O)Nc2ccc(F)cc2F)c(C)o1 | . | . | . | . | .
COc1ccc(-c2cc(-c3ccccc3)nc(Cl)n2)cc1OC | 18µM | . | 23µM | . | ?
Fc1ccc(-c2nc(-c3cccs3)[nH]c2-c2ccc(F)cc2)cc1 | ? | 16µM | ? | 18µM | .
O=C(c1cc(Cl)nc2ccccc12)N1CCCCC1 | . | . | . | . | .
C=CCNC(=O)N1CCC(n2nccc2NC(=O)CCCc2ccccc2)CC1 | . | . | . | . | .
CCOc1ccc(S(=O)(=O)Nc2ccc(Cl)cn2)c(C)c1C | . | 23µM | . | ? | .
CC(C)[n+]1ccn(C2=C([O-])c3ccccc3C(=O)/C2=N\S(=O)(=O)c2ccccc2)c1 | 23µM | . | . | ? | ?
CC(NC(=O)COc1ccccc1)C(=O)N1CCN(c2ccc(F)cc2)CC1 (stereo unspecified) | . | 18µM | . | . | .
COc1ccc(-c2ccc(-c3nc4ccc(C)cn4c3NC3CCCCC3)cc2OC)cc1 | ? | 16µM! | ? | ? | ?
O=C1CC(/C=C/c2ccncc2)=Nc2ccccc2N1 | 18µM | ? | ? | ? | 16µM
CCCNC(=O)c1c(NC(=O)c2ccccc2F)sc2c1CCCCC2 | / | . | / | . | /
Cc1ccccc1NC(=O)CC1C(=O)NCCN1C(=O)c1cccc(Cl)c1 (stereo unspecified) | . | . | . | . | .
NC(=O)c1ccc(NC(=O)CCc2nc3ccccc3s2)cc1 | . | ? | . | . | .
O=C1CSC(=S)N1/N=C/c1ccc(O)c(O)c1O | 23µM | . | . | . | ?
CN(C)c1ccc(/C=N/NC(=O)c2nnn(-c3nonc3N)c2CN(C)c2ccccc2)cc1 | ? | . | 11.6µM | . | 9.2µM
O=C(Nc1nc2ccc(S(=O)(=O)N3CCCC3)cc2s1)c1ccccn1 | 21µM | . | . | . | .
O=C1C=C(c2cccc3c2Oc2ccccc2S3)C[C@@H](c2ccc(Cl)cc2)C1 | 21µM | . | . | ? | .
CCCCN1CCC(CN2C(=O)C(=O)NC[C@@H]2Cc2ccccc2)CC1 | / | . | . | . | ?
COc1ccccc1-c1nnc2sc(-c3ccc(N(C)C)cc3)nn12 | . | 0.058µM | ? | 0.291µM | ?
CCOC(=O)C1(CCc2ccccc2)CCN(Cc2ccc(O)cc2)CC1 | . | . | . | . | .[1.84 µM]
COc1ccc(S(=O)(=O)N(C)C)cc1NC(=O)c1ccc(OCC2CCCO2)cc1 (stereo unspecified) | / | . | / | . | /
O=C(Nc1ccc(Cl)cn1)c1ccccc1[N+](=O)[O-] | . | ? | ? | ? | 15µM
O=S1(=O)CCC(NC(=S)SCCOc2ccccc2)C1 (stereo unspecified) | . | . | . | . | .[1.84 µM]
COc1ccc(-c2nc(-c3ccccc3)c(-c3cccs3)[nH]2)cc1OC | 15µM | . | . | . | .
O=c1[nH]c(C2CCN(S(=O)(=O)Cc3ccccc3)CC2)nc2c1nnn2Cc1ccccc1 | 23.1µM | . | . | . | .
COCCNC(=O)c1cc(-c2ccccc2C)n(CC2CC(c3cccc([N+](=O)[O-])c3)=NO2)n1 (stereo unspecified) | . | . | . | . | .
CC(C)Oc1ccc(CNC(=O)CN2C(=O)CCc3cc(S(=O)(=O)N4CCCCC4)ccc32)cc1 | / | . | / | . | /
Cc1nc([N+](=O)[O-])c(C(=O)OCc2ccccc2)n1C | . | . | . | . | ?
COc1ccc(-c2cc3ccc(F)cc3cn2)cc1 | ? | . | ? | . | .
